# Reference: PubChem BioAssay (EPA / NIEHS)
# Calls of active or inactive are those of the source. Rule for the calls: active = hit-call score of the fitted dose curve at least 0.9, where 1 is the maximum; inactive = score below 0.9.
# Read-out: Monokine induced gamma interferon (MIG), CXCL9 (gene 4283)
# Test: BSK_3C_MIG: BioMAP Diversity Plus: 3C Assay for Monokine induced gamma interferon (MIG) Biomarker Activity (AID 2283021);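 for AC50: MIG protein level measured by immunoassay in the treated endothelial cultures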
# Settings: primary human endothelial cells (HUVEC); actives raise or lower the signal
# Protocol: BSK_3C is a cell-based, multiplexed-readout assay that uses umbilical vein endothelium, a human vascular primary cell, with measurements taken at 24 hours after chemical dosing in a 96-well plate.BSK_3C_MIG is an assay component measured in the BSK_3C assay. It measures MIG antibody related to regulation of gene expression using ELISA technology.Data from the assay component BSK_3C_MIG was analyzed into 1 assay endpoint. This assay endpoint, BSK_3C_MIG, was analyzed with bidirectional fitting relative to DMSO as the negative control and baseline of activity. Using a type of binding reporter, gain or loss-of-signal activity can be used to understand changes in the signaling as they relate to the gene CXCL9. Furthermore, this assay endpoint can be referred to as a primary readout, because this assay has produced multiple assay endpoints where this one serves a signaling function. To generalize the intended target to other relatable targets, this assay endpoint is annotated to the cytokine intended target family, where the subfamily is chemotactic factor.
# The levels of cell surface (or secreted, indicated by the prefix "s") biomarker endpoints were measured by ELISA. Overt cytotoxicity to cells in confluent adherent cultures (all systems other than the BT system) was assessed by measuring total protein levels using sulforhodamine B (SRB) staining in parallel cultures at the time of biomarker measurements, indicated as SRB endpoints. For proliferation assays for adherent cell types, individual cell types are cultured at sub-confluence and relative cell numbers quantified by SRB staining at time points optimized for each system (48 h: 3C and CASM3C systems; 72 h: BT and HDF3CGF systems; 96 h: SAg system). SRB was performed by staining cells with 0.1% SRB after fixation with 10% TCA and reading wells at 560 nm.Viability and proliferation of PBMC (T cells) was quantified by Alamar Blue reduction for the SAg and BT systems. For PBMC viability (referred to as PBMC Cytotoxicity within the assay endpoint names), cells were plated (75,000/well in a 96-well plate) and then chemical samples added for 1 h before addition of activators, SEB and TSST-1 (20 ng/mL final concentration each). Cells were incubated for 90 h. Then, Alamar Blue (20 uL/well) (Invitrogen, Cat DAL1100) was added for 6 h, and the plates were read with a fluorescence microplate reader at 546/580 nm (excitation/emission). For PBMC proliferation, cells were plated and activated as above but incubated for only 16 h prior to addition of Alamar Blue. Plates were read after 6 h.
Compound,outcome,AC50
Nc1ccc(Cc2ccc(N)cc2)cc1,inactive,–
[As]#[In],inactive,–
CN(C)c1ccccc1,inactive,–
CCCSC(=O)N(CCC)CCC,inactive,–
CCC12COCN1COC2,inactive,–
Clc1ccccc1Cl,inactive,–
COC(=O)c1ccccc1N,inactive,–
C=CCc1ccc2c(c1)OCO2,inactive,–
Cc1cc(N=Nc2ccccc2C)ccc1N,inactive,–
CC(C)(OOC(C)(C)c1ccccc1)c1ccccc1,–,29.3 µM (active)
O=C(Oc1ccc(Br)cc1)N1CCN2CCC1CC2,inactive,–
Nc1ccc(N=Nc2ccccc2)cc1,inactive,–
CCOC(=O)[C@]1(c2ccccc2)Oc2ccccc2[C@@H]1N,inactive,–
CC(C)N(Cc1ccccc1)C(=O)C(C)(C)C,inactive,–
Nc1ccc([N+](=O)[O-])cc1,inactive,–
CO[C@@H]1[C@H](OC(=O)NC(=O)CCl)CC[C@]2(CO2)[C@H]1[C@@]1(C)O[C@@H]1CC=C(C)C,inactive,–
C1=Cc2cccc3cccc1c23,inactive,–
CCN(CC)CCO,inactive,–
CCCCCCCCOC(=O)c1ccc(C(=O)OCCCCCCCC)c(C(=O)OCCCCCCCC)c1,inactive,–
Nc1cc(Cl)cc(C(=O)O)c1Cl,inactive,–

Compound,outcome,AC50
CCCCCCCCn1sccc1=O,–,11.6 µM (active)
CC(O)CCO (stereo not given),inactive,–
CN(C)C(=O)Nc1ccc(Cl)cc1,inactive,–
c1ccc(N=Nc2ccccc2)cc1,inactive,–
CCCCCOC(=O)c1ccccc1C(=O)OCCCCC,inactive,–
O=C1CCCO1,inactive,–
Clc1ccc(C(c2ccc(Cl)cc2)C(Cl)(Cl)Cl)cc1,–,34.5 µM (active)
OCCCl,inactive,–
CCOc1cccc(C2(N3CCN(c4ccccc4)CC3)CCC(C)CC2)c1 (stereo not given),inactive,–
COc1cc(C=O)cc2c1[C@H](COC(N)=O)[C@]1(OC(C)=O)ON2C[C@H]2[C@@H]1N2C(C)=O,–,29.2 µM (active)
N#CC(Br)(Br)C(N)=O,inactive,–
CC(C)(C)OOC(=O)c1ccccc1,inactive,–
CN(C)c1ccc(C(=O)c2ccc(N(C)C)cc2)cc1,inactive,–
C[N+](C)(C)CC1CO1 (stereo not given),inactive,–
Cc1ccc(N)c(N)c1,inactive,–
Clc1ccc(Cl)c(Cl)c1,inactive,–
[Cl-].[Cl-].[Hg+2],–,30.9 µM (active)
C[C@]12C=CC3=C4CCC(=O)C=C4CC[C@H]3[C@@H]1CC[C@@H]2O,inactive,–
O=C(Nc1ccccc1)c1ccccc1I,inactive,–
O=[N+]([O-])c1ccc(Oc2ccc(Cl)cc2Cl)cc1,inactive,–
